# Reference: PubChem BioAssay
# Several values for one entry are separate records, joined by “and”; a condition that tells them apart may be missing. Equal entries are not always repeated. Activity calls are given as the source filed them. Rule as the data show it, unless noted: active = inhibition above about 80%; inactive = the rest.
# Columns and labels:
# [1] = compounds altering viability of human ES cells (AID 493140; call rule not given here;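 also: cells exposed to compounds for four days before counting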); settings: human embryonic stem cell survival screen; stronger effect = higher value
# [2] = P. berghei load reduction in hepatocytes – cell-based, HepG2, luciferase luminescence, HepG2 viability, primary screen (AID 624349; in the data active = parasite load remaining mostly below about 12%, no sharp cut-off; inactive = mostly above about 10%;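 also: 100% = mean of DMSO negative control wells on the same plate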); settings: P. berghei liver stage in HepG2, luciferase luminescence, concentration not given here; parasite load remaining: stronger effect = lower value; viability: measured here: HepG2 viability without parasites
# [3] = viability loss with induced miR-34 in A549 – imaging, A549 dox-inducible miR-34, nuclei and caspase counts, primary screen (AID 1347080;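 active = compounds whose cell count with miR-34 switched on is under 0.7 times the count with it off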); settings: A549 miR-34 inducible, Hoechst nuclei count, 48 h
# [4] = MELAS cybrid and Rieske KO viability enhancers – cell-based, MELAS cybrids, Rieske KO mouse fibroblasts, CellTiter-Glo, primary screen (AID 1508586;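 active = mean z-score across replicates of 1.96 or higher in either the MELAS or the Rieske mutant cell line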;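 also: z relative to plate mean and SD of compound and empty wells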); settings: low glucose
# [5] = growth inhibition, single agent or in combination, cell-based, chromothripsis tumors, cisplatin or BGB combos (AID 1671449); settings: LFS_MB_P medulloblastoma cells;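 also: cells exposed for 96 hours; 0% = vehicle DMSO and 100% = killing by high DMSO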
# [6] = growth inhibition, single agent and combos, cell-based, chromothripsis tumors, cisplatin or BGB combos (AID 1671450); settings: HDN33 neuroblastoma cells, stronger effect = higher value;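 also: cells exposed to compound for four days; 0% = vehicle DMSO and 100% = cell killing by high DMSO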
# [7] = growth inhibition, single agents and combos, ICB984, cell-based, cisplatin or BGB combos, synergistic combos for chromothripsis tumors (AID 1671451; call rule not given here;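 also: cells exposed for 96 hours before readout; 0% = vehicle DMSO and 100% = killing by high DMSO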); settings: ICB984 medulloblastoma cells, drug combinations, stronger effect = higher value
# [8] = growth inhibition, single agents and combos, LFS_MB_1R, cell-based, cisplatin or BGB combos, synergistic combos for chromothripsis tumors (AID 1671452); settings: LFS_MB_1R medulloblastoma cells, stronger effect = higher value;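 also: cells exposed for 96 hours before readout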
# [9] = growth inhibition, single agents and combos, HTB85, cell-based, BGB or cisplatin IC20 combos, synergistic combos for chromothripsis tumors (AID 1671453); settings: HTB85 osteosarcoma cells, drug combinations, stronger effect = higher value;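 also: cells exposed for 96 hours before readout; 0% = vehicle DMSO and 100% = high DMSO killing control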
# [10] = growth inhibition, single agents and combos, CRL2098, cell-based, BGB or cisplatin IC20 combos, synergistic combos for chromothripsis tumors (AID 1671454); settings: CRL2098 osteosarcoma cells, drug combinations, stronger effect = higher value;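 also: cells exposed for 96 h before readout; 0% = vehicle DMSO and 100% = killing by high DMSO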
# [11] = growth inhibition, single agents and combos, HD-MB03, cell-based, BGB or cisplatin IC20 combos, synergistic combos for chromothripsis tumors (AID 1671455; in the data active = inhibition above about 83%;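 also: 0% = vehicle DMSO and 100% = high DMSO as cytotoxic control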); settings: HD-MB03 medulloblastoma cells, stronger effect = higher value
# [12] = growth inhibition, single agents and combos, UWB1.289, cell-based, BGB or cisplatin combos, synergistic combos for chromothripsis tumors (AID 1671456); settings: UWB1.289 ovarian carcinoma cells, stronger effect = higher value;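 also: cells exposed to compound for four days; 0% = vehicle DMSO and 100% = killing by high DMSO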
# [13] = growth inhibition, single agents and combos, LFS_MB_2R, cell-based, cisplatin combos, synergistic combos for chromothripsis tumors (AID 1671457); settings: LFS_MB_2R medulloblastoma cells, stronger effect = higher value;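 also: cells exposed to compound for four days before readout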
# [14] = growth inhibition, MDA-MB-436, cell-based, BGB or cisplatin combos, synergistic combos for chromothripsis tumors (AID 1671458; call rule not given here;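 also: cells exposed for 96 hours; 0% = vehicle DMSO and 100% = killing by high DMSO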); settings: MDA-MB-436 breast carcinoma growth inhibition, drug combinations, stronger effect = higher value
# [15] = UWB1.289_BRCA1 ovarian cancer growth, cell-based, BGB or cisplatin combinations (AID 1671459); settings: UWB1.289 BRCA1 ovarian carcinoma, drug combinations, stronger effect = higher value
# [16] = drug combination toxicity in non-malignant astrocytes – cell-based, BGB or cisplatin IC20 combos, cytotoxicity control for chromothriptic childhood tumor combination screen (AID 1671460); settings: Human astrocytes, viability inhibition, drug combinations, at 0.5 µM, stronger effect = higher value;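 also: cells exposed to compounds for 96 hours before viability readout; 0% = vehicle and 100% = killing control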
# [17] = BT084 cell growth, single and combined drugs, ICGC_MB145, cisplatin and BGB IC40 combos (AID 1671461); settings: BT084 medulloblastoma cells, drug combinations, at 0.5 µM, stronger effect = higher value;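 also: cells exposed to drugs for 96 hours; 0% = vehicle DMSO and 100% = high DMSO full killing control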
# [18] = stronger effect = lower value, cell number ratio, induced over uninduced
# [19] = measured here: relative caspase fold change +Dox/-Dox
# [20] = measured here: total cells with miR-34 induction, stronger effect = lower value
# [21] = measured here: total cells without miR-34 induction
# [22] = MELAS cybrid survival, CellTiter-Glo 48 h, stronger effect = higher value
# [23] = Rieske KO mouse fibroblast survival, CellTiter-Glo 72 h
# [24] = measured here: combination with BGB IC40, at 0.05 µM
# [25] = measured here: combination with cisplatin, at 0.5 µM
# [26] = measured here: combination with cisplatin, at 5 µM
structure (smiles),measurement,setting,value
C=CCOc1ccccc1OCC(O)CNC(C)C (stereo not drawn),survival,[1],7.17 (inactive)
same,parasite load remaining,[2],73.5% (inactive)
same,viability,[2],76.9%
same,fold change,[3]; [18],0.94 (inactive)
same,fold change,[3]; [19],0.727
same,cell count,[3]; [20],9530
same,cell count,[3]; [21],10100
same,z-score,[4]; [22],0.73 (inactive)
same,z-score,[4]; [23],0.111
C/C(=C(/CCO)SSCC1CCCO1)N(C=O)Cc1cnc(C)nc1N (stereo not drawn),survival,[1],5.83 (inactive)
same,parasite load remaining,[2],105% (inactive)
same,viability,[2],73.2%
same,fold change,[3]; [18],0.933 (inactive)
same,fold change,[3]; [19],0.561
same,cell count,[3]; [20],9240
same,cell count,[3]; [21],9910
same,z-score,[4]; [22],0.79 (inactive)
same,z-score,[4]; [23],0.563
Nc1ccn(C2OC(CO)C(O)C2(F)F)c(=O)n1 (stereo not drawn),fold change,[3]; [18],1.02 (inactive)
same,fold change,[3]; [19],0.857
same,cell count,[3]; [20],1840
same,cell count,[3]; [21],1810
same,z-score,[4]; [22],2.35 (active)
same,z-score,[4]; [23],-0.225
same,inhibition,"[5]; at 0.5 µM, stronger effect = higher value",12.8% (inactive) and -24.1% (inactive) and -14.5% (inactive)
same,inhibition,"[5]; measured here: combination with BGB IC20, at 0.005 µM",-8.46% and 7.63% and 14%
same,inhibition,"[5]; measured here: combination with BGB IC40, at 0.005 µM",-8.25% and -29.3% and -2.14%
same,inhibition,[5]; [24],-22.1% and -15.3% and -25.2%
same,inhibition,"[5]; measured here: combination with cisplatin, at 0.5 µM, stronger effect = higher value",91.7% and -25.4% and 35.7%
same,inhibition,"[5]; measured here: combination with cisplatin, at 5 µM, stronger effect = higher value",65.8% and 67.6% and 88%
same,inhibition,"[6]; BGB combo, at 5 µM",86.4% and 89.9% and 88.8%
same,inhibition,[6]; at 0.5 µM,87.6% (active) and 87.3% (active) and 83.2% (active)
same,inhibition,"[6]; cisplatin combo, at 5 µM",81.7% and 86.5% and 82.8%
same,inhibition,"[6]; measured here: with BGB IC20 combination, at 0.5 µM",88.2% and 89.8% and 84.6%
same,inhibition,"[6]; measured here: with cisplatin IC20 combination, at 0.5 µM",86.2% and 82.4% and 79.7%
same,inhibition,"[6]; single agent, at 5 µM",88.8% and 90% and 87.7%
same,inhibition,"[7]; BGB IC20 combo, at 0.005 µM",-3.49% and -7.36% and -23.1%
same,inhibition,"[7]; BGB IC40 combo, at 0.005 µM",-5.04% and 4.53% and 16%
same,inhibition,"[7]; BGB IC40 combo, at 0.05 µM",26% and 33.4% and 30.2%
same,inhibition,[7]; at 0.5 µM,-22.9% (inactive) and -37.1% (inactive) and -18.5% (inactive)
same,inhibition,"[7]; cisplatin combo, at 0.05 µM",26% and 30.8% and 27.7%
same,inhibition,"[7]; cisplatin combo, at 0.5 µM",-43.1% and -45% and -7.88%
same,inhibition,"[7]; cisplatin combo, at 5 µM",-24% and -19.7% and -23.1%
same,inhibition,"[7]; measured here: 5 uM single agent, at 5 µM",-32.2% and -6.79% and -21%
same,inhibition,[8]; at 0.5 µM,-17.1% (inactive) and -7.38% (inactive) and 7.19% (inactive)
same,inhibition,[8]; [24],-7.29% and 0.139% and -43.6%
same,inhibition,[8]; [25],49.7% and 24.2% and 32.2%
same,inhibition,[8]; [26],66.7% and 77.2% and 68.3%
same,inhibition,[9]; at 0.5 µM,86.6% (active) and 90.3% (active) and 89.1% (active)
same,inhibition,"[9]; measured here: with BGB IC20, at 0.5 µM",76.2% and 85.7% and 83.4%
same,inhibition,"[9]; measured here: with BGB IC20, at 5 µM",72.1% and 73.5% and 75.1%
same,inhibition,"[9]; measured here: with cisplatin IC20, at 0.5 µM",91.2% and 91.9% and 89.4%
same,inhibition,"[9]; measured here: with cisplatin IC20, at 5 µM",90.4% and 93.2% and 92.8%
same,inhibition,"[9]; single agent, at 5 µM",92.2% and 93.6% and 92.8%
same,inhibition,[10]; at 0.5 µM,68.5% (inactive) and 65.4% (inactive) and 40.8% (inactive)
same,inhibition,"[10]; measured here: combination with BGB at IC20, at 0.5 µM",53% and 49.8% and 5.09%
same,inhibition,"[10]; measured here: combination with cisplatin at IC20, at 0.5 µM",70.5% and 84.6% and 51.6%
same,inhibition,[11]; at 0.5 µM,92.5% (active) and 91.3% (active)
same,inhibition,"[11]; measured here: combo with BGB at IC20, at 0.5 µM",87.4% and 87.6% and 86.6%
same,inhibition,"[11]; measured here: combo with cisplatin at IC20, at 0.5 µM",96.8% and 96.7% and 96%
same,inhibition,[12]; at 0.5 µM,36.9% (inactive) and 40.6% (inactive) and 36.4% (inactive)
same,inhibition,"[12]; measured here: inhibition with BGB combination, at 0.05 µM",-8.95% and 6.66% and -8.78%
same,inhibition,"[12]; measured here: inhibition with cisplatin combination, at 0.05 µM",34.8% and 31% and 33.4%
same,inhibition,[13]; at 0.5 µM,-9.87% (inactive) and -8.63% (inactive) and -0.27% (inactive)
same,inhibition,[13]; [25],22.8% and 20.6% and 41.7%
same,inhibition,[13]; [26],40.3% and 52.4% and 57.5%
same,inhibition,[14]; at 0.5 µM,67.3% (inactive) and 69.9% (inactive) and 70.3% (inactive)
same,inhibition,"[14]; measured here: BGB combination, at 0.5 µM",56.1% and 61.1% and 59%
same,inhibition,"[14]; measured here: BGB combination, at 5 µM",58% and 56% and 66.5%
same,inhibition,"[14]; measured here: cisplatin combination, at 0.5 µM",71.9% and 76.1% and 74.4%
same,inhibition,"[14]; measured here: cisplatin combination, at 5 µM",77.8% and 78.1% and 78.7%
same,inhibition,"[15]; BGB combination, concentration series, at 5 µM",71.1% and 55.2% and 80.4%
same,inhibition,[15]; at 0.5 µM,43.5% (inactive) and 49.4% (inactive) and 43.9% (inactive)
same,inhibition,"[15]; cisplatin combination, concentration series, at 5 µM",101% and 97.9% and 125%
same,inhibition,[16],70% (inactive) and 73.6% (inactive) and 72.6% (inactive)
same,inhibition,[16]; measured here: combo with BGB IC20,71.3% and 72.2% and 72.3%
same,inhibition,[16]; measured here: combo with cisplatin IC20,58.6% and 65% and 62%
same,inhibition,[17],-11% (inactive) and -2.39% (inactive) and 3.77% (inactive)
